Experimental findings from PubChem BioAssay AID1274 (Emory University Molecular Libraries Screening Center, 2008) are described below.

Screen size: about 220,000 compounds; about 1,100 (0.5%) were called active. The full list was thinned out, with actives kept by preference. Values without a mark were called inactive.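 How the source made its calls: active means inhibition above about 30% (limit read from the data); inactive means the rest.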

The target in the test is Neutrophil cytosol factor 1 (Homo sapiens) (UniProt P14598). Put plainly: p47phox/p22phox peptide binding inhibitors, primary screen, biochemical, uHTS, NADPH oxidase regulatory subunit (AID 1274).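 Further: 0% = p47phox with labelled peptide and 100% = labelled peptide alone.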 The settings on record: fluorescence polarization, 2 h, at 24.7 µM, active compounds read high. (In fluorescence polarisation assays a small probe gives low polarisation when free and higher when bound to something large.)
Neutrophil cytosol factor 1 (Homo sapiens), sequence (P14598 whole entry, looked up): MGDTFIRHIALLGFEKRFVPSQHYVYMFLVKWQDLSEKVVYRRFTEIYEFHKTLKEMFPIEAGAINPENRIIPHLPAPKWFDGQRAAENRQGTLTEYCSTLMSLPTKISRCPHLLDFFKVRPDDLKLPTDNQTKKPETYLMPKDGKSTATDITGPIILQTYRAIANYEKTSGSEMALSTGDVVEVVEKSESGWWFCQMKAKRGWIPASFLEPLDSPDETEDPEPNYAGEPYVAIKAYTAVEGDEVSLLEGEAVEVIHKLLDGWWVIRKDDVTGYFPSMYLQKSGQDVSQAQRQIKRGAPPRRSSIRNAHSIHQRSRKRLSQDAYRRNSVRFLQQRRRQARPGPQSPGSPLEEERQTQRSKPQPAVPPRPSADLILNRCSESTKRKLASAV
Turning to `N=C(N)SCc1cccc2ccccc12`, the inhibition – broadly, the relative decrease from the control value, in per cent – is -8.51%.
The figure for `Cc1ccc(S(=O)(=O)NCC(C)NS(C)(=O)=O)cc1` (configuration not stated) is 4.29%.
On to `Cc1cccc2cc(CN(Cc3cccs3)C(=S)NCc3ccco3)c(=O)[nH]c12`, for which the inhibition is -184%.
The figure for `CN1/C(=C\C(=O)c2cccnc2Cl)C(C)(C)c2ccccc21` is -37.8%; for `CCN1CCN(C(c2cccnc2)c2cc(Cl)c3cccnc3c2O)CC1` (configuration not stated) it is 38.2% (active).
The figure for `Nc1nnn(CC(=O)N/N=C/c2ccc(O)cc2)n1` is -6.45%; for `CCOC(=O)CC1C(=O)NCCN1c1nc2c(C)cccn2c(=O)c1/C=C1\SC(=S)N(C(C)CC)C1=O` (configuration not stated) it is -73.3%; for `Cc1nc2c(-c3ccc(F)cc3)c(C)nn2c(C)c1CCC(=O)N1CCN(c2ccccn2)CC1` it is -1.7%.
Take `Nc1nnnn1/N=C/c1cccs1`: the inhibition was -3.56%.
`Cc1c(C(=O)N(Cc2ccccc2)Cc2cccnc2)cnn1-c1ccc(F)cc1`: the inhibition is -0.45%.
The figure for `O=P(O)(CN1CCCCCC1)C1Cc2ccccc2C1` is -16.2%; for `O=[N+]([O-])c1ccc(N=Cc2c(O)ccc3ccccc23)cc1` it is 64.5% (active); for `Cc1ccc(OCC(=O)Nc2ccc(S(=O)(=O)Nc3ccccn3)cc2)cc1` it is 5.31%.
The figure for `Cc1c(C(=O)OC(C)C)sc(NC(=O)c2cccnc2)c1C#N` is -54.3%; for `O=C(Nc1ccc2c(c1)OCCO2)c1ccoc1` it is -11.2%; for `CC(=O)Nc1cccc(Oc2cc(C#N)c(C#N)cc2N2CCOCC2)c1` it is -5.37%.
The figure for `CC1=NN(C(=O)c2ccc(Br)cc2)C(O)(c2ccccc2)C1` (configuration not stated) is 40.2% (active); for `Oc1ccc(N2CCN(C(=S)NCc3ccccc3)CC2)cc1` it is -4.47%.
In the case of `O=C(Cc1cccc2ccccc12)Nc1ccc2oc(-c3ccccc3)nc2c1`, the inhibition was -10.3%.
The figure for `CC(C)=CCCC1(C)C=Cc2c(ccc3c2[nH]c2cc(O)c(C)cc23)O1` (configuration not stated) is -11.9%; for `O=C(CCc1ccccc1)Nc1ncc([N+](=O)[O-])s1` it is 41.8% (active); for `O=C(NCc1ccco1)C1CCCN1S(=O)(=O)c1ccccc1C(F)(F)F` (configuration not stated) it is -2.26%.
The figure for `Nc1c(NCCc2ccccc2)c2ccccc2oc1=O` is -7.7%; for `CCc1ccc(-c2nn(-c3ccccc3)cc2CSC(=N)N)cc1` it is 51% (active).
Regarding `O=C(NCc1ccccn1)c1c(O)c2c([nH]c1=O)CCCC2`, the inhibition was -12.3%.
The figure for `CC1=C/C(=N\OS(=O)(=O)c2ccccc2)C=CC1=O` is 53.2% (active); for `O=C(CSc1ccc2nnc(-c3ccccc3)n2n1)N1CCCc2ccccc21` it is 9.14%; for `CC1(C)CC(=O)C=C(N2CCCC2)C1` it is -17.5%.
For the molecule `CCN(CC(=O)NCCc1ccccc1)S(=O)(=O)c1ccccc1`, the inhibition was -6.19%.
The figure for `O=C(CSc1ccc([N+](=O)[O-])cn1)Nc1ccc(N2CCOCC2)cc1` is 2.81%.
Regarding `CCOC(=O)c1sc(=S)n(-c2cccc(OC)c2)c1N`, the inhibition was -12.7%.
Turning to `Cc1ccc(-c2cc(C(=O)NCc3cn(C)nc3C)c3cc(Br)ccc3n2)cc1`, the inhibition is 31.9% (active).
The figure for `COc1cc(OC)c(OC)cc1/C=N/Nc1ncnc2c1[nH]c1ccc(C)cc12` is 34.2% (active); for `CC1CCC(NC(=O)c2ccc(N3CCCC3=O)cc2)CC1` (configuration not stated) it is -4.19%; for `O=C(CSC(=S)N1CCCCC1)c1c(F)cccc1F` it is -20.4%.
As for `COc1ccccc1OCCNC(=O)c1cc([N+](=O)[O-])cc([N+](=O)[O-])c1`, the inhibition is 5.08%.
The figure for `CC(=O)Oc1ccccc1C(=O)Nc1ncc([N+](=O)[O-])s1` is -3.91%; for `Cn1c(SCC(=O)Nc2cccc(O)c2)nnc1-c1ccc(S(=O)(=O)N2CCOCC2)cc1` it is 36.6% (active).
The figure for `CCOc1ccc(-n2c(O)c(/C=N/Nc3nc(C)cc(C)n3)c3ccccc3c2=O)cc1` is -10.2%; for `CC(=O)c1c(C)[nH]c(C(=O)Nc2cc(S(=O)(=O)N(C)C)ccc2C)c1C` it is -11.1%.
As for `COc1ccc(-c2noc(-c3cccc(OC)c3OC)n2)cc1OC`, the inhibition was -9.37%.
The figure for `CC(=O)NC(CC(=O)Nc1nccs1)c1ccccc1` (configuration not stated) is 1.69%; for `Cc1cc(C)n2nc(SCC(=O)NC(=O)NCc3ccco3)nc2n1` it is 65.5% (active); for `CCCNC(=S)N1CCCC(c2nc3ccccc3[nH]2)C1` (configuration not stated) it is -3.87%.
Take `CCc1ccc(NC(=O)CN2C(=O)CSC2=O)cc1`: the inhibition was 1.09%.
For the molecule `CN(C)C(=O)CSc1n[nH]c(-c2ccco2)n1`, the inhibition is -9.79%.
The figure for `Cc1ccc(S(=O)(=O)NNC(=S)NC(C)(C)C)cc1` is -8.25%; for `COC(=O)c1sc(=S)n(-c2ccccc2)c1N` it is 0.99%; for `COc1ccc(NC(=O)COC(=O)c2ccncc2)c(OC)c1` it is -5.21%.
Regarding `COc1cc(N2CCCC2)c(OC)cc1/C=C(/C#N)c1cccc(Br)c1`, the inhibition is 41.6% (active).
The figure for `Cc1ccc(SCC(=O)c2cc(C)c(OC(=S)N(C)C)c(C)c2)cc1` is -4.09%; for `Cc1ccc(SCC(=O)NC(=O)NCc2ccco2)c(C)c1` it is -8.32%.
The figure for `COc1ccccc1C(=O)NN1C(=O)C2C3C=CC(O3)C2C1=O` (configuration not stated) is -8.76%; for `CC1Cc2ccccc2N1C(=O)CSc1nnc(C2CC2)n1C` (configuration not stated) it is -12.6%; for `COc1ccc(-c2ccnc(SCC(=O)N3CCOCC3)n2)cc1` it is -7.88%.
The figure for `Oc1ccc2ccccc2c1N=Nc1nccs1` is 59.9% (active); for `COc1cccc(OCC(=O)NNC(=O)c2cnccn2)c1` it is -5.83%; for `COc1cccc(C(=O)Nc2ccc(N3CCCC3)cc2)c1` it is -24.3%.
For the molecule `CC(C)N(C(=O)Cn1cc(SCC(=O)N2CCCC2)c2ccccc21)C(C)C`, the inhibition is -1.84%.
The figure for `COc1cc(OC)cc(-c2nc3ccccc3c(=O)n2NC(=O)c2cccnc2Cl)c1` is -17.9%.
The figure for `CCNc1ccc(C(=O)OCC(=O)N2c3ccccc3NC(=O)C2(C)C)cc1[N+](=O)[O-]` is -6.42%; for `O=C(O)C1CCN(C(=O)c2cc(F)cc3c2OCOC3)CC1` it is -5.96%; for `COc1ccc(/C=C/C(=O)OCC(=O)NCc2cccs2)cc1OC` it is -9.49%.
The figure for `Cc1ccc2cc(CN(c3ccc(C)c(C)c3)S(C)(=O)=O)c(=O)[nH]c2c1` is -7.6%.
For `CSC1=NC2(C)CCCCC2C12C=CC(=O)C=C2` (configuration not stated), the inhibition was 12.3%.
Take `CC(=O)NCCc1ccc(S(=O)(=O)N(C)C2CCS(=O)(=O)C2)cc1` (configuration not stated): the inhibition was 32.2% (active).
For `CC(C)N1CCC(N2CCN(Cc3cccnc3)CC2CCO)CC1` (configuration not stated), the inhibition was -4.11%.
The figure for `CCOc1cc(/C=C(/C#N)c2ccc(Cl)cc2)cc(Cl)c1OCC(=O)O` is -9.24%.
The figure for `CC(=O)OCc1cc(=O)n(C)c(=O)n1C` is 38.7% (active); for `Fc1ccccc1Cn1cnc(NC(=S)NCCc2ccccc2)n1` it is 5.03%; for `COc1ccc(F)cc1S(=O)(=O)N1CCCCC1` it is -2.33%.
The figure for `NC(=O)NC(=O)CSc1nc2cc([N+](=O)[O-])ccc2n1-c1cccc(C(F)(F)F)c1` is -1.12%; for `CN(C)c1nc(=Nc2cccc(Cl)c2)ss1` it is -21.8%; for `N#C/C(=C/c1ccc(-c2ccccc2[N+](=O)[O-])o1)C(=O)NCCN1CCCCC1` it is 2.84%.
Take `CC(C)Oc1ccc(CC(=O)NNC(=S)Nc2ccc(Br)cc2)cc1`: the inhibition is -4.65%.
The figure for `CCc1ccc[n+](-c2nc([O-])sc2C=O)c1` is -6.22%; for `CC(C)CCN1NC2(CCC(C)CC2)NC1=S` (configuration not stated) it is -4.38%.
The figure for `O=C(NCCCN1CCCCCC1)c1ccc(N2CCCC2=O)cc1` is 31.1% (active); for `CCc1cc(Br)ccc1NC(=O)C1CCCO1` (configuration not stated) it is -3.52%; for `C=CCC1(C#N)C(=S)NC(C)=C(C(=O)OCC)C1c1ccccc1` (configuration not stated) it is -0.89%.
With `CC(C)Oc1ccc(C(=O)Nc2cc(=O)n(C)c(=O)n2C)cc1`, the inhibition was -14%.
The figure for `CCN(CC)N=Nc1cccc(NC(C)=O)c1` is 2.47%; for `Cc1cc(=O)[nH]c(=S)[nH]1` it is -3.01%; for `CCOc1ccc(-n2c(O)c(/C=N/Nc3nnc(C)c(=O)[nH]3)c3ccccc3c2=O)cc1` it is -44.3%.
With `CCOC(=O)Cn1c(=O)oc2cc(S(=O)(=O)NCC3CCCO3)ccc21` (configuration not stated), the inhibition was -8.76%.
The figure for `O=c1[nH]c(=S)[nH]c2[nH]c(=S)[nH]c12` is 32.1% (active); for `CC(C)(C)C(=O)OCc1nc(-c2ccc(O)c(O)c2)cs1` it is -9.67%.
The figure for `COCCN1C=C2C(=O)C(C)(OC(=O)C3CCCC3)C(=O)C=C2C=C1c1ccsc1` (configuration not stated) is 0.87%.
The figure for `Cc1ccc(-c2nn(-c3cccc(F)c3)cc2CNCCc2ccncc2)o1` is -21.2%.
Regarding `O=C(Cc1c(F)cccc1Cl)Nc1ncc([N+](=O)[O-])s1`, the inhibition is -2.51%.
The figure for `Oc1oc(-c2ccccc2Br)nc1/C=N/c1ccccn1` is -6.08%; for `COC(=O)c1nc2n(n1)C(c1ccc([N+](=O)[O-])cc1)C(C(=O)Nc1ccc(Cl)cc1)=C(C)N2` (configuration not stated) it is 35.3% (active).
The figure for `O=C(O)CCc1nc2cc(Cl)ccc2n(Cc2ccccc2)c1=O` is -13.1%; for `Cc1nc2nc(C)c(CCC(=O)N3CCN(c4ccccc4)CC3)c(C)n2n1` it is 37.8% (active); for `O=C(c1cccc(C(=O)N2CCc3ccccc32)n1)N1CCc2ccccc21` it is 45.6% (active).
The figure for `O=S(=O)(NN=C1CCCCCCC1)c1ccc(Br)cc1` is -8.52%.
As for `CCN(CC)CCCN=Cc1c(O)n(-c2ccc(C)cc2)c(=O)c2ccccc12`, the inhibition was 111% (active).
